High-throughput results from PubChem BioAssay.
A selection: hits, their analogues and other compounds. The true share with any hit is near 2.3%.
FBPA coupling cs: inhibits coupling enzyme system, counter-screen for aldolase hits | coupling enzyme system counterscreen, AmpLite Red fluorescence | activity change, negative = inhibition, % at 58.2 µM, hits read low | 290,000 tested, 0.67% active; in the data active = activity change below about -30%
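First, compound is pin-transferred into glyceraldehyde-3-phosphate coupling-enzyme reagent at 57.5 uM final and held 10 min at RT. Next, substrate, coupling system and AmpLite Red are added. After 20 min RT, fluorescence (525/598 nm) is read.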
Tau fibril ThT: blocks human tau fibril formation measured by thioflavin T; P10636; recombinant tau K18 P301L, heparin-induced fibrillization, ThT fluorescence; Potency, µM (series often up to 57.4 µM), for the others: top-dose activity, negative = inhibition, most hits filed as inhibitors; 270,000 tested, 2.1% active; also: potency is read from the fitted curve at half-maximal effect; nearly all actives have a fitted effect of over 55% in size
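In this qHTS, human K18 P301L tau is incubated with compound and heparin for 6 hr at 37 C, and Thioflavin T fluorescence then reports fibril load.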
Tau fluor counter: counter-screen for tau fibril formation inhibitors | tau K18 P301L Alexa594 fluorescence, heparin fibrillization | Potency, µM (highest dose often 57.7 µM), without a hit: top-dose activity change, negative = decrease | 280,000 tested, 0.93% active | AID 1463; also: potency is read from the fitted curve at half-maximal effect; nearly all actives have a fitted effect of over 55% in size
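Human tau K18 P301L (15 uM unlabeled, 0.24 uM Alexa 594-labeled) in 100 mM sodium acetate pH 7 with 20 uM heparin, 6 hr at 37 C. ThT 30 uM added, 1 hr ambient; Alexa 594 FP and total fluorescence read at 555/632 nm.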
USP1-UAF1 inh: USP1/UAF1 (human) deubiquitinase inhibition; recombinant USP1/UAF1, Ub-Rhodamine cleavage fluorescence; Potency, µM (doses to about 57.1 µM), without a hit: top-dose activity change, negative = inhibition, hits mostly inhibitors; 390,000 tested, 0.23% active; AID 743255; also: potency is read from the fitted curve at half-maximal effect; nearly all actives have a fitted effect of over 60% in size
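USP1/UAF1 complex (1 nM) preincubated 15 min at room temperature with compound, then Ub-Rho substrate (150 nM final) added. Kinetic fluorescence at 480/540 nm over 6 reads at 60 s intervals; 50 mM HEPES pH 7.8, 0.5 mM EDTA, 0.1 mg/ml BSA, 1 mM TCEP, 0.01% Tween-20.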
Tau fibril FP: tau fibrillization inhibition (FP). K18 P301L tau heparin fibrillization, Alexa594 FP, 6 h. Potency, µM (top dose mostly 57.7 µM), without a hit: at the top dose activity, negative = inhibition, actives largely listed as inhibitors. 280,000 tested, 0.39% active. AID 1468; also: potency is read from the fitted curve at half-maximal effect; nearly all actives have a fitted effect of over 55% in size
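Steps: dispense K18 P301L tau (15 uM plus 0.24 uM Alexa 594 tracer, final) in pH 7 sodium acetate; add compound; add heparin (20 uM final); incubate 6 hr, 37 C; add ThT (30 uM final); after 1 hr ambient, read FP.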
* = called active by the depositor; ! = not confirmed by another sample; [ ] = another dose, or the depositor's remark. Unless noted, calls follow the shape of the dose curve; as a rule, active = well fitted curve in the direction sought with a large enough effect; inconclusive = small, poorly fitted or top-dose-only effect, or another doubt; inactive = no such curve, though single readings can be large; an effect the other way counts as inactive or inconclusive. % is scaled to controls: 0 for no effect and ±100 for the full control effect.

CCC(=O)N1CCc2cc(S(=O)(=O)CCC(=O)N3CCN(c4cc(C)ccc4C)CC3)ccc21 was read as Tau fibril ThT -6%, Tau fluor counter 2%, USP1-UAF1 inh -28% and Tau fibril FP -2%.
COc1ccc(OC)c(Nc2cc3ccccc3c(=O)[nH]2)c1 was read as USP1-UAF1 inh 5µM*.
Screening CC(C)Cn1c2c(c(O)c(C(=O)Nc3ncccc3O)c1=O)CCCC2 returned FBPA coupling cs -37*, Tau fibril ThT inconclusive, Tau fluor counter -18%, USP1-UAF1 inh -20% and Tau fibril FP 0%.
For CC(C)n1c(O)c(N=Nc2ccc(Cl)c(C(=O)O)c2)c2ccccc21 the results were FBPA coupling cs 12, Tau fibril ThT 16µM*, Tau fluor counter 0%, USP1-UAF1 inh inconclusive and Tau fibril FP -2%.
Screening COc1ccc2[nH]c(C)c(CCN(Cc3cccs3)C(=S)Nc3ccc(F)cc3)c2c1 returned FBPA coupling cs -8, Tau fibril ThT inconclusive, Tau fluor counter 7.9µM*[quencher], USP1-UAF1 inh -23% and Tau fibril FP -2%.
COCCCNC(=O)/C(C#N)=C/c1ccc(OCC(=O)O)c(OC)c1 was read as FBPA coupling cs -1, Tau fibril ThT -18%, Tau fluor counter -16%, USP1-UAF1 inh -12% and Tau fibril FP 3%.
O=C(NCc1cccnc1)C1CCN(S(=O)(=O)c2cccnc2)CC1 was read as FBPA coupling cs -3, Tau fibril ThT -2%, Tau fluor counter -6%, USP1-UAF1 inh -3% and Tau fibril FP 1%.
`CN1CCCN(C(=O)/C=C/c2ccc(Cl)cc2Cl)CC1` gave FBPA coupling cs -1, Tau fibril ThT -6%, Tau fluor counter 0%, USP1-UAF1 inh -6% and Tau fibril FP 7%.
CCOC(=O)C1=C(C(C)=O)C(c2cccnc2)C(C#N)=C(N)O1 (configuration not stated) was read as FBPA coupling cs -34*, Tau fibril ThT -14%, Tau fluor counter 1%, USP1-UAF1 inh -13% and Tau fibril FP -9%.
For CN(C(=O)COC(=O)CNC(=O)c1sc2ccccc2c1Cl)C1CCS(=O)(=O)C1 (configuration not stated) the results were USP1-UAF1 inh 5%.
CCN(CC)c1ccc(NS(=O)(=O)c2ccc(-c3coc(C)n3)cc2)c(C)c1 was read as Tau fibril ThT inconclusive, Tau fluor counter inconclusive, USP1-UAF1 inh -26% and Tau fibril FP 8%.
For CC(=O)Nc1sc(N/N=C\c2ccc(O)cc2)nc1-c1cccs1 the results were FBPA coupling cs -2, Tau fibril ThT 14µM*, Tau fluor counter inconclusive, USP1-UAF1 inh 1% and Tau fibril FP -9%.
Screening Cc1noc(C)c1-c1ccc2ncnc(NCc3ccc(Br)cc3)c2c1 returned FBPA coupling cs 0.
Screening COc1ccc(OC)c(/C=N/NC(=O)CNC(=O)c2cccc3ccccc23)c1 returned FBPA coupling cs -34* and USP1-UAF1 inh -24%.
COc1ccc2[nH]cc(/C=C/C(=O)c3ccccc3)c2c1 was read as FBPA coupling cs -3, Tau fibril ThT inconclusive, Tau fluor counter 8.9µM*[quencher], USP1-UAF1 inh 5% and Tau fibril FP 11%.
CC1(OC(=O)C2CCCC2)C(=O)C=C2C=C(c3ccsc3)N(Cc3ccccc3)C=C2C1=O (configuration not stated) was read as FBPA coupling cs -17, Tau fibril ThT 10µM*!, Tau fluor counter -5%[11.6 µM], USP1-UAF1 inh -13% and Tau fibril FP inconclusive.
Screening O=C1CN(C(=O)COc2ccc(Cl)cc2)C(c2ccc(F)cc2)c2cc(Cl)ccc2N1 (configuration not stated) returned Tau fibril ThT inconclusive, Tau fluor counter -21%, USP1-UAF1 inh -19% and Tau fibril FP -4%.
C=CC(C1=CC(=O)C(OC)=CC1=O)c1ccccc1 (configuration not stated) was read as FBPA coupling cs -53*, Tau fibril ThT 16µM*, Tau fluor counter 14µM*[quencher] and Tau fibril FP 20µM*.
